Tau FP inhib: qHTS for Inhibitors of Tau Fibril Formation, Fluorescence Polarization. K18 P301L tau heparin fibrillization, Alexa594 FP, 6 h. Potency, µM (highest dose often 57.7 µM), for inactives: at the highest dose activity, negative = inhibition, hits mostly inhibitors. 280,000 compounds, 0.39% hits. Microtubule-associated protein tau (Homo sapiens), P10636; further: potency means the concentration at half of the fitted maximal effect; nearly all actives have a fitted effect of over 55% in size
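Human tau K18 […] P301L fragment, 15 uM unlabeled plus 0.24 uM Alexa 594-labeled tau (final), with compound and 20 uM heparin in 100 mM sodium acetate pH 7; 6 hr at 37 C, then Alexa 594 FP read.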
NPSR antagonist: qHTS Assay for Antagonists of the Neuropeptide S Receptor: cAMP Signal Transduction; 220,000 compounds, 1% hits; Q6W5P4; CHO-NPSR cells, cAMP TR-FRET, antagonist mode; Potency, µM (titrated, usually from 38.3 µM), inactives show top-dose activity change, negative = inhibition, most hits filed as inhibitors; further: potency means the concentration at half of the fitted maximal effect; nearly all actives have a fitted effect of over 50% in size
Target sequence (Q6W5P4 whole entry, looked up): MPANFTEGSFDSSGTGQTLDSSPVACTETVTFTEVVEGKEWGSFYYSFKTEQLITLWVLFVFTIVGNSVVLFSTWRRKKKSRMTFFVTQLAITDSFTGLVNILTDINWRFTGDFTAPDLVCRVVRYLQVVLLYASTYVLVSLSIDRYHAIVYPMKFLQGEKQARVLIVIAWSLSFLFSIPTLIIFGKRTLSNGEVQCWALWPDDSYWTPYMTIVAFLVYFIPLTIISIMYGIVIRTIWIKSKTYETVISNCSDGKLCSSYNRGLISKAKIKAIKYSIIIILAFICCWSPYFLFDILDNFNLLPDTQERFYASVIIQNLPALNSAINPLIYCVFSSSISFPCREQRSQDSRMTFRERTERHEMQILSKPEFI
KDM4E inh: qHTS Assay for Inhibitors of Human Jumonji Domain Containing 2E (JMJD2E). Potency, µM (highest dose often 57.1 µM), without a hit: at the top dose activity change, negative = inhibition, actives largely listed as inhibitors. AID 2147, 2009. Lysine-specific demethylase 4E (Homo sapiens), B2RXH2. 230,000 compounds, 1.6% hits. JMJD2E catalytic domain, FDH-coupled NADH fluorescence (FDH is formaldehyde dehydrogenase);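 further: potency means the concentration at half of the fitted maximal effect; 0% = wells with enzyme and -100% = buffer wells without enzyme; nearly all actives have a fitted effect of over 50% in size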
Target sequence (B2RXH2 1-337 limits assumed): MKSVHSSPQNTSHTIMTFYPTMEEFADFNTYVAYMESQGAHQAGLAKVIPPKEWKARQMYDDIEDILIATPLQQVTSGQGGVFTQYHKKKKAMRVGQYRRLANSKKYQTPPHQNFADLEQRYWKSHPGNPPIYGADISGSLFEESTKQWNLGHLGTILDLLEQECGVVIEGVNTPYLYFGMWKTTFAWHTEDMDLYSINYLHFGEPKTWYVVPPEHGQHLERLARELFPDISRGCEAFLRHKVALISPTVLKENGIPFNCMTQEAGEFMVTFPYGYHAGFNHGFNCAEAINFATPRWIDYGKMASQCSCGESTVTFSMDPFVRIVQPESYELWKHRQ
Tau fluor counter: Counterscreen qHTS for Inhibitors of Tau Fibril Formation, Fluorescence Polarization | Potency, µM (doses to about 57.7 µM), for inactives: at the highest dose activity change, negative = decrease | tau K18 P301L Alexa594 fluorescence, heparin fibrillization | 280,000 compounds, 0.93% hits | AID 1463, 2008; further: potency means the concentration at half of the fitted maximal effect; nearly all actives have a fitted effect of over 55% in size
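Human tau K18 P301L (15 uM unlabeled, 0.24 uM Alexa 594-labeled) in 100 mM sodium acetate pH 7 with 20 uM heparin, 6 hr at 37 C. ThT 30 uM added, 1 hr ambient; Alexa 594 FP and total fluorescence read at 555/632 nm.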
PNC assembly inh: High Content Assay for Compounds that inhibit the Assembly of the Perinucleolar Compartment. 140,000 compounds, 3.1% hits. activity change (PNC), negative = inhibition, % at 10 µM. AID 2417, 2010. PC3M PTB-GFP, PNC prevalence imaging, 16 h; active compounds read low;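 active means readout at or below -70, meaning at least 70% loss of cells showing the perinucleolar compartment, a nuclear body marking cancer cells; inconclusive means readout between -30 and a set limit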;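 further: plate controls were DMSO wells for no effect and camptothecin positive control wells for full effect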
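Read-out is percentage of cells bearing a perinucleolar compartment, from automated 20x imaging of fixed, Hoechst-stained PC3M PTB-GFP cells. Cells were seeded 4 h, then exposed 16 h to compound (23 nl of library stock) in duplicate plates.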
Tau ThT inhib: qHTS for Inhibitors of Tau Fibril Formation, Thioflavin T Binding. Microtubule-associated protein tau (Homo sapiens), P10636. recombinant tau K18 P301L (four-repeat tau fragment), heparin-induced fibrillization, ThT fluorescence. Potency, µM (highest dose often 57.4 µM), without a hit: at the top dose activity, negative = inhibition, hits mostly inhibitors. 270,000 compounds, 2.1% hits. AID 1460, 2008; further: potency means the concentration at half of the fitted maximal effect; nearly all actives have a fitted effect of over 55% in size
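Recombinant human tau K18 fragment […] carrying P301L, 15 uM unlabeled plus 0.24 uM Alexa 594-labeled, was fibrillized with 20 uM heparin in 100 mM sodium acetate pH 7 for 6 hr at 37 C; 30 uM ThT fluorescence read after 1 hr.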
Starred values were filed as active, the others as inactive; u = inconclusive; x = no result shown; ! = repeats disagree; [ ] = another dose, or the depositor's remark. In the library only some 5.1% were active in any assay of this set; here they are far more common. Unless noted, the call rests on the fitted dose curve; in most records, active means well fitted curve in the direction sought with a large enough effect; inconclusive means small, poorly fitted or top-dose-only effect, or another doubt; inactive means no such curve, though single readings can be large; an effect the other way counts as inactive or inconclusive. Unless noted, on the % scale 0 is the no-effect control and ±100 the full control effect.

SMILES	Tau FP inhib	NPSR antagonist	KDM4E inh	Tau fluor counter	PNC assembly inh	Tau ThT inhib
CS(=O)(=O)c1ccc(N)cc1	2.4%	5.4%[46.1 µM]	-2.5%	2.9%	-88.3*	-3.9%
CC(=O)N1CCCc2cc(S(=O)(=O)N(C)CC(=O)Nc3ccc(C(C)C)cc3)ccc21	1.8%	x	x	-13.4%	x	-1.7%
COc1cccc(NC(=O)CCC(=O)N2Cc3ccccc3Oc3ncccc32)c1	0.5%	x	x	-7.3%	x	0.8%
COc1cc(O)c(C(C)=O)c(CC(=O)O)c1	-6.8%	0.9%	25.1µM*	-11.4%	x	u
CCOc1cccc(-c2nnc3sc(-c4cccs4)nn23)c1	-9.8%	-26.3%[46.1 µM]	3.3%	-6.9%	-126.9*	-14.8%
COc1cccc(-n2c(=O)c3sc4ccccc4c3n(CC(=O)Nc3ccc(F)cc3F)c2=O)c1	-16.2%	x	x	-21.5%	x	3.1%
COc1ccccc1CNS(=O)(=O)c1cnc(N)nc1	1.6%	x	x	-1.6%	x	2.7%
Cc1c(CCC(=O)NCCc2ccccc2)c(=O)oc2c(C)c(O)ccc12	u	x	x	-2.4%	x	1.9%
Cc1ccc(OCC(=O)Nc2ccc(OCc3cc(=O)n4ccsc4n3)cc2)cc1	-1.7%	x	x	-6.7%	x	-27.5%
CCOC(=O)c1c(S(=O)(=O)N2CCC(C(=O)Nc3ccccc3OC)CC2)c(C)n(CC)c1C	13.2%	x	x	6.5%	x	9.8%
COc1ccc(NC2=Nc3cccc4cccc2c34)cc1	u	-40.0%	-3.8%	u	68.5	12.6µM*
Cn1c2c(c(=O)n(C)c1=O)CN(CCCN1CCOCC1)CN2	-1.2%	6.5%[46.1 µM]	3.6%	13.6%	-84.1*	2.0%
Cn1c(C(C#N)C2=C(Cl)C(=O)N(c3ccccc3)C2=O)nc2ccccc21 (centres undefined)	u	u	-21.9%	15.8µM*[quencher]	13.4	12.6µM*
Cc1ccc(-c2nc3cccnc3s2)cc1NS(=O)(=O)c1ccc2c(c1)OCCO2	-9.9%	-22.5%[46.1 µM]	u	u	-108.4*	6.0%
N#CC(c1ccccc1O)N1N=C(c2ccccc2)CC1c1ccccc1 (centres undefined)	3.9%	u	31.6µM*	u	x	u
Cc1ccc(-c2cn3c(n2)sc2cc(C(=O)NC4CCCCCC4)ccc23)cc1	8.8%	x	x	-12.0%	x	-16.1%
Cc1ccc(NC(=O)c2cc(-c3ccco3)nc3ccccc23)cc1S(=O)(=O)N1CCOCC1	7.3%	-16.5%	15.8µM*	u	x	-13.8%
Cc1ccc(S(=O)(=O)n2ccc3cccnc32)cc1	0.8%	-4.1%[46.1 µM]	1.3%	-3.9%	-100.0*	1.5%
CCC(C)NC(=O)CSc1nc2c(sc3ccccc32)c(=O)n1Cc1ccccc1Cl (centres undefined)	-7.7%	x	x	1.2%	x	6.0%
C/C(CCN1CCCc2nc(C)c(C)cc21)=N\O[C@@H](C)c1cn([C@@H]2COC[C@@H]2O)nn1	-7.3%[11.6 µM]	x	x	-2.3%[11.6 µM]	x	2.3%[11.5 µM]
Nc1c(C(=O)O)ccc2c1C(=O)c1ccccc1C2=O	-11.2%	-30.9%	3.1%	-28.5%	x	10µM*
Nc1c2c(nc3ccc(Br)cc13)N(Cc1ccccc1)CC2	16.0%	-7.5%	u	u	-24.5	u
CCN(C(=O)c1cn(-c2ccc(OC)cc2)c(=O)c2ccccc12)c1cccc(Cl)c1	-9.2%	x	x	-17.8%	x	-13.7%
Cc1c(Cl)c(C(=O)NNC(=S)NCc2ccco2)nn1C	-13.5%	-5.8%[46.1 µM]	u	-3.5%	u	-8.5%
CCOC(=O)c1cccc(NC(=O)c2cncc(Br)c2)c1	0.6%	-3.8%	8.7%	-1.3%	1.0	-1.8%
SMILES	Tau FP inhib	NPSR antagonist	KDM4E inh	Tau fluor counter	PNC assembly inh	Tau ThT inhib
CCSc1ccc(C(=O)NCC(=O)O)cc1	-7.2%	-17.4%	6.3%	-6.6%	x	-2.6%
Cc1cc(/C=C(\C#N)C(=O)Nc2ccccc2)c(C)n1-c1ccc2c(c1)OCO2	3.4%	-11.5%[46.1 µM]	25.1µM*	-26.6%	2.8	u
CCC(C)N(C)Cc1cccc(C2(O)CCN(S(=O)(=O)c3ccc(F)c(C)c3)CC2)c1 (centres undefined)	-6.0%	18.4%	8.8%	-16.3%	-113.4*	-16.5%
O=C(Nc1ccc(F)cc1)Nc1cc(OCC(F)(F)F)cc(OCC(F)(F)F)c1	8.91µM*	12.6µM*	-4.3%	u	17.1	-4.2%
O=S(=O)(c1cccc(-c2csc(N/N=C/c3ccco3)n2)c1)N1CCOCC1	9.7%	-25.8%	-18.3%	12.6µM*[quencher]	x	14.1µM*
Cc1cccc(Nc2nc(-c3ccccc3)nc3ccccc23)c1	8.91µM*	x	x	6.31µM*[quencher]	x	-8.5%
CC(C)(C)OC(=O)C1=NOC2(C=CC(=O)C=C2)C1	u	x	-10.7%	-11.0%	x	12.6µM*
CC(=O)c1cccc(NC(=O)CCCSc2nc(-c3ccco3)cc(C(F)(F)F)n2)c1	-10.0%	x	x	u	x	-6.3%
Cc1cc(N=Nc2ccc(Cl)cc2)cc(CN2CCOCC2)c1O	11.9%	39.8%	-11.5%	u	x	u
COC(=O)c1cccc(Nc2c(-c3cc(Br)ccc3O)nc3nc[nH]n23)c1	-0.6%	x	x	0.4%	x	13.5%
CCOC(=O)c1ccc(NC(=O)CSc2nnc(CNc3ccc(OC)cc3)n2C)cc1	u	2.8%[7.67 µM]	u	-28.1%	-3.0	14.1µM*
O=C(CNc1ccc2ccccc2c1)N/N=C/C=C/c1cccc([N+](=O)[O-])c1	7.0%	-18.6%[46.1 µM]	-0.9%	7.08µM*[quencher]	u	u
CCOC(=O)CCCOC(=O)c1ccc(S(=O)(=O)N(C)C)cc1	1.6%	2.4%[46.1 µM]	3.4%	0.0%	-100.0*	-4.0%
O=C(CCC(=O)N(CC(=O)NC1CCCC1)Cc1ccc2c(c1)OCO2)Nc1ccccn1	-1.0%	-14.2%[46.1 µM]	4.9%	2.9%	-94.0*	11.4%
CC1=C(C(=O)Nc2ccc(Cl)cc2)C(c2ccc(C(F)(F)F)cc2)n2nnnc2N1 (centres undefined)	22.4µM*	x	x	u	x	-6.1%
Nc1ccccc1NC1CCCCC1	-6.8%	5.3%	14.1µM*	u	x	22.4µM*
CCC(=O)N1c2ccccc2CC1C(=O)NCCN1CCN(c2cccc(C(F)(F)F)c2)CC1 (centres undefined)	10.3%	x	x	-8.5%	x	-4.2%
CCOc1ccc(OCC(=O)Nc2c(C(=O)Nc3ccc(C)cc3)oc3ccccc23)cc1	-20.0%	x	x	-8.8%	x	4.2%
COC(=O)c1ccc(OCC2c3cc(OC)c(OC)cc3CCN2C(=O)c2ccccc2F)cc1 (centres undefined)	6.8%	x	x	-12.9%	x	-9.4%

Compound activity deposited in PubChem by National Center for Advancing Translational Sciences (NCATS).
